# RecA splice inh – inhibitors of M. tuberculosis RecA intein splicing. 290,000 compounds, 0.75% hits. cell-free RecA intein splicing, fluorescence. P9WHJ3. inhibition, % (test concentration not listed). AID 2221; in the data active = inhibition above about 30%
# BJeLR lethal – kills HRASV12-expressing BJeLR cells. AID 1554. inhibition, % (concentration not given with the values). BJeLR (HRASV12) viability, CellTiter-Glo ATP luminescence, 48 h. 300,000 compounds, 0.17% hits; in the data active = inhibition above about 50%
# FBA Mtb inh – inhibits M. tuberculosis FBA enzyme | P9WQA3 | purified M. tuberculosis FBA, fluorescence read-out | inhibition, % at 1 µM | 360,000 compounds, 2.3% hits; in the data active = inhibition above about 27%
# Target sequence (P9WQA3 whole entry, looked up): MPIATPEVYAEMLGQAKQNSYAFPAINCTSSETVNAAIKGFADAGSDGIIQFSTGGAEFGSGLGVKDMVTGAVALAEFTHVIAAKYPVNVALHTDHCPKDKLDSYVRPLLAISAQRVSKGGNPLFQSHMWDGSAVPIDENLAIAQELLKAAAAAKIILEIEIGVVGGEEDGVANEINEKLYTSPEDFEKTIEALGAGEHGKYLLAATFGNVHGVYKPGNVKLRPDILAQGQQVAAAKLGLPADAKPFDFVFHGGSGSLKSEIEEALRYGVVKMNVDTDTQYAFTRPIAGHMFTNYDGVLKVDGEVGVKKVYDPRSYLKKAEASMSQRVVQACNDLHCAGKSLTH
# PrPC surface inh – reduces human prion protein on the cell surface; cell surface PrPC, TR-FRET read-out; inhibition, % at 13.8 µM; 370,000 compounds, 0.43% hits; AID 720596; in the data active = inhibition above about 24%
# GDH-TPI counter – GDH-TPI coupled enzyme inhibition counter-screen; GDH-TPI coupled enzyme counterscreen, NADH absorbance; inhibition, % at 4.8 µM; 360,000 compounds, 1.2% hits; AID 588335; in the data active = inhibition above about 30%
# Numbers stand for hits; i = inactive; nt = not tested or not shown; + = active, no number. An excerpt weighted towards active compounds, which were near 4.2% of everything screened.
SMILES,RecA splice inh,BJeLR lethal,FBA Mtb inh,PrPC surface inh,GDH-TPI counter
COc1ccc2ccccc2c1C=Nn1c(-c2cc(-c3ccccc3)n[nH]2)n[nH]c1=S,nt,nt,nt,i,nt
CC(=O)Nc1cccc(C(=O)/C=C/c2ccc(/C=C/C(=O)c3cccc(NC(C)=O)c3)cc2)c1,i,81,nt,i,nt
OCc1ccc(-c2cncc3nccn23)cc1,nt,nt,+,i,i
COC(=O)C1CN(Cc2cn(Cc3ccc(C)cc3)nn2)CCS(=O)(=O)N1Cc1ccc(OC)cc1 (stereo not given),nt,nt,nt,i,nt
NC(=S)N=Nc1c(O)[nH]c2ccccc12,i,i,i,i,i
Cc1ccc(C(=O)N/C(=C\C=C\c2ccccc2)C(=O)NCc2ccco2)cc1,i,i,i,i,36
Cc1cc(OCC(=O)NCc2ccc(S(N)(=O)=O)cc2)c2c3c(c(=O)oc2c1)CCC3,i,i,40,i,i
COc1ccc(/C=N/NC(=O)c2[nH]c(C)c(C(=O)N/N=C/c3ccc(OC)cc3)c2C)cc1,i,i,i,i,100
Cc1ccc(NC(=O)C2CC(=O)N/C(=N/N=C/c3ccco3)S2)cc1 (stereo not given),i,i,i,i,44
COC(=O)C1CN(C2CCCC2)CCS(=O)(=O)N1Cc1cn(Cc2ccc(C)cc2)nn1 (stereo not given),nt,nt,nt,i,nt
COc1ccc(C(=O)/C=C\N2CCOCC2)cc1,i,i,i,i,33
CC1=C(SCc2ccccc2)C(=O)c2ccccc2C1=O,nt,nt,i,i,i
COc1cc(C(=O)Nc2ccc(S(=O)(=O)Nc3onc(C)c3C)cc2)cc(OC)c1OC,i,i,i,i,i
CCn1c(SCC(=O)c2ccccc2)nc2sc3c(c2c1=O)CCN(C)C3,i,i,i,i,i
CCCC(=O)Nc1nc(C)c(-c2csc(Nc3ccccc3C)n2)s1,i,i,i,i,i
Cc1cc(-c2nc3ccccc3s2)ccc1N,nt,nt,+,i,37
CC(=O)N1CCN(c2ccc(N3CCN(C(C)=O)[C@H](C)C3)c(C)c2)[C@H](C)C1,nt,nt,nt,i,nt
CSC1=N/C(=C/c2cccnc2)C(=O)N1Cc1ccccc1,i,i,i,i,32
N#Cc1nc(-c2ccco2)oc1N1CCN(c2ccccc2)CC1,i,i,i,i,i
Oc1ccc(-c2cnc(-c3ccc(O)cc3)nc2)cc1,i,i,i,i,i
COC(=O)C1OC2(OC1C(=O)OC)c1ccccc1-c1ccccc12 (stereo not given),i,i,i,i,i
O=S(=O)(Cc1ccccc1)c1cnc2ccccc2n1,30,i,i,i,i
COc1ccc(C2CC(=O)C(c3ccc4ccccc4c3)=CN2Cc2ccccc2)cc1 (stereo not given),nt,nt,nt,i,nt
CCOc1ccc2[nH]cc(C(=O)NCCc3ccccc3)c(=O)c2c1,i,i,i,i,i
C[C@H]1[C@H](c2ccccc2)Oc2cccc(N3CCCC3)c2S(=O)(=O)N1Cc1cccc(F)c1,nt,nt,nt,i,nt
SMILES,RecA splice inh,BJeLR lethal,FBA Mtb inh,PrPC surface inh,GDH-TPI counter
COc1ccc2cc3cc(C(=O)NCC4COc5ccccc5O4)oc3nc2c1 (stereo not given),i,i,152,i,i
c1ccc(-c2nc(-c3ccccn3)no2)cc1,i,i,i,i,i
CC(=O)Nc1c(OC(C)=O)ccc2c(C)cc(=O)oc12,i,i,+,i,i
CC1(C)Cc2c(sc3[nH]c(=S)n(Cc4ccco4)c(=O)c23)CO1,i,i,i,i,37.5
COc1cc2c(c3oc(=O)cc(CC(=O)O)c13)CCC(C)(C)O2,i,i,199,i,i
CCCCOCCCNC(=O)C[C@H]1C(=O)N(CCCOC)C2=CCCCC[C@]21C(=O)OC,nt,nt,nt,i,nt
COc1ccccc1/C=C/C=N/n1c(-c2ccncc2)n[nH]c1=S,i,i,i,i,32
COC(=O)c1ccc(N=NN2CCCCCC2)cc1,i,i,i,i,32
COC(=O)Cc1cc(=O)oc2cc(O)ccc12,i,i,+,i,i
CCOc1ccc(CCNC(=O)c2cc3sccc3n2CC)cc1OC,nt,nt,nt,i,nt
COc1ccc(/C=N/NC(=O)c2nc(-c3ccccc3)n(-c3ccccc3)n2)cc1,i,i,i,i,33
COC(=O)c1c(C#N)c(N)nc2c1CCCC2,i,i,125,i,i
Oc1ccc(C(=Nc2ccccc2)c2ccccc2)c(O)c1,nt,nt,i,i,45
O=C(Nc1ccc(O)cc1)/C(=C\C=C\c1ccccc1)NC(=O)c1ccccc1,i,i,i,i,74
O=C1CC(C(=O)Nc2ccc(F)cc2)S/C(=N\N=C\c2ccco2)N1 (stereo not given),i,i,i,i,34
CCCN1CCS(=O)(=O)N(Cc2cn(Cc3ccc(OC)cc3)nn2)C(C(=O)OC)C1 (stereo not given),nt,nt,nt,i,nt

# Compound activity as filed in PubChem BioAssay.
